“And” between values parts separate entries of the source, which are not always exact repeats. Identical values can stand only once. Records with an inconclusive call do not appear. A call without a number means that no potency is given here. The source made the active and inactive calls. Calls come from the whole dose curve; as a rule, active = well fitted cell-killing curve with a large enough effect; inconclusive = small, poorly fitted or top-dose-only effect; inactive = no such curve, though single readings can be large or run the other way. Peptide text beside a SMILES is read from it.
Test: qHTS of pediatric cancer cell lines to identify multiple opportunities for drug repurposing: Primary screen for SK-N-SH cells (AID 1347098); note: nearly all actives have a fitted effect of over 65% in size
Conditions: SK-N-SH viability, CellTiter-Glo luminescence, 48 h; series mostly up to 57 µM
Text: Drug repurposing or repositioning has been offered as a strategy for drug development in oncology programs. This approach has special potential for childhood cancers and other rare or orphan diseases, where the expected return on new drug development has been a disincentive to pharmaceuticals.
In this project we exploit the poly-pharmacology of drugs to discover new indications via phenotypic screening of a panel of 19 well-characterized cell lines derived from solid tumors seen in children and adolescents. The goal is to identify approved drugs with previously unrecognized anticancer properties that has the potential to reveal new mechanisms and biological processes involved in carcinogenesis or drug resistance. We employed a titration-based paradigm (quantitative high-throughput screening or qHTS), where all compounds were tested at multiple concentrations for their effect on cell viability. Concentration-response curves (CRCs) were derived directly from the primary screen, and both potency and efficacy values were used to identify compounds with robust bioactivity profiles. We screened the NIH Chemical Genomics Center (NCGC) Pharmaceutical Collection (NPC) and Mechanism Interrogation Plate (MIPE) small molecule collections of approved and investigational compounds against these cell lines; and measured metabolically active cells after 48 hours of compound treatment as a proxy for cell viability.
Assay Submitter: Nathalia J. Martinez, National Center for Advancing Translational Sciences, National Institutes of Health, Rockville, MD, USA; email: natalia.martinez@nih.gov
[1] Shen, M et al. Quantitative high-throughput phenotypic screening of pediatric cancer cell lines identifies multiple opportunities for drug repurposing. Oncotarget 2017 Dec 19;9(4):4758-4772. PMID 29435139.
The cells were obtained from University of North Carolina (UNC), Pediatric Preclinical Testing Program (PPT), and Coriell Institute (CI).
qHTS cell viability assay:
Cells were assayed in growth media at a density of 500-1,000 cells/well. Five microliters of cells were dispensed into 1,536-well, white, solid-bottom, TC-treated plates (Greiner Bio One) using a multidrop dispenser and incubated at 37 degrees C, 5% CO2, under a humidified atmosphere for 5 hours. Twenty-three nanoliters of compounds and controls (neutral control DMSO or positive control bortezomib at final concentration of 2.3 µM) were subsequently transferred by Kalypsys pintool. For primary screens, the MIPE collection was tested at 11-point dilutions (final concentrations range from 0.78 nM to 46 µM) and the NPC collection at 8-point dilutions (final concentrations range from 0.59 nM to 46 µM). Compounds tested in follow-up screens were assayed at 11-point dilutions. Cells were incubated for 48 hours, followed by addition of 3 µL of CellTiter-Glo (Promega). After a 15 min incubation at room temperature, samples were analyzed for luminescence intensity using a ViewLux High-throughput CCD imager equipped with clear filters.
Potency is the fitted concentration of half-maximal effect.

Row | SMILES | Potency
1 | COC(=O)[C@H](Cc1ccccc1)NC(=O)[C@@H](N)CC(=O)O (H-Asp-Phe-OMe) | inactive
2 | CN1CCC(=C2c3ccccc3CCc3sccc32)CC1 | 13.6 µM (active)
3 | O=c1oc2cc(O)ccc2s1 | inactive
4 | CS(=O)(=O)OCCCCOS(C)(=O)=O | inactive
5 | O=C(O)c1cn(-c2ccc(F)cc2)c2cc(N3CCNCC3)c(F)cc2c1=O | inactive
6 | COC1=C(OC)C(=O)C(CCCCCCCCCCO)=C(C)C1=O | inactive
7 | O=C(NCCO[N+](=O)[O-])c1cccnc1 | inactive
8 | Nc1ncn([C@H]2C[C@H](O)[C@@H](CO)O2)c(=O)n1 | inactive
9 | Cc1nc(-c2ccc(OCC(C)C)c(C#N)c2)sc1C(=O)O | inactive
10 | Cc1ccc(NC(=O)c2ccc(CN3CCN(C)CC3)cc2)cc1Nc1nccc(-c2cccnc2)n1 | 34.4 µM (active)
11 | CC(C)[N+]1(C)[C@@H]2CC[C@H]1CC(OC(=O)C(CO)c1ccccc1)C2 (stereo not given in full) | inactive
12 | c1ccc2[nH]c(-c3cscn3)nc2c1 | inactive
13 | Oc1ccc2ccccc2c1SSc1c(O)ccc2ccccc12 | 19.2 µM (active)
14 | CCOC(=O)C1=C[C@@H](OC(CC)CC)[C@H](NC(C)=O)[C@@H](N)C1 | inactive
15 | CNC[C@@H](O)[C@@H](O)[C@H](O)[C@H](O)CO | inactive
16 | Cc1ncc([N+](=O)[O-])n1CC(C)O (stereo not given) | inactive
17 | C=C(c1ccc(C(=O)O)cc1)c1cc2c(cc1C)C(C)(C)CCC2(C)C | inactive
18 | CCOC(=O)c1c(C)n(C)c2ccc(O)cc12 | inactive
19 | OC(CN1CCN(c2cccc(Cl)c2)CC1)C(c1ccccc1)c1ccccc1 (stereo not given) | 15.2 µM (active)
20 | CCCc1cc(=O)[nH]c(=S)[nH]1 | inactive

Row | SMILES | Potency
21 | Cn1c(NCCN(CCO)CCCc2ccc([N+](=O)[O-])cc2)cc(=O)n(C)c1=O | inactive
22 | NC(=O)Cc1cccc(C(=O)c2ccccc2)c1N | inactive
23 | Oc1ccc(OCc2ccccc2)cc1 | inactive
24 | O=Nc1c(-c2c(O)[nH]c3cc(Br)ccc23)[nH]c2ccccc12 | 17.1 µM (active)
25 | CCOC(=O)C1=C(O)C(=O)N(Cc2ccccc2)C1 | inactive
26 | COc1ccc2cc([C@H](C)C(=O)O)ccc2c1 | inactive
27 | C[C@@H](c1ncncc1F)[C@](O)(Cn1cncn1)c1ccc(F)cc1F | inactive
28 | COc1cc2c(cc1OC)C1CC(=O)C(CC(C)C)CN1CC2 (stereo not given) | inactive
29 | Cc1cc(=O)oc2cc(O)ccc12 | inactive
30 | CC(C)c1ccc2oc3nc(N)c(C(=O)O)cc3c(=O)c2c1 | inactive
31 | Cc1c(C(=O)NN2CCCCC2)nn(-c2ccc(Cl)cc2Cl)c1-c1ccc(Cl)cc1 | 27.3 µM (active) and 30.4 µM (active)
32 | CC1(C)CCC(C)(C)c2cc(NC(=O)c3ccc(C(=O)O)cc3)ccc21 | inactive
33 | Cc1cc(=O)c2c(O)c3c(O)cc(=O)c4c3c3c(cc(O)c1c23)C(C)(C)C=4O | inactive
34 | Nc1ccn([C@@H]2O[C@H](CO)[C@@H](O)C2O)c(=O)n1 (stereo not given in full) | inactive
35 | Cc1nccn1CC1CCc2c(c3ccccc3n2C)C1=O (stereo not given) | inactive
36 | O=C1c2c(O)cc(O)cc2OC(c2ccc(O)c(O)c2)C1O (stereo not given) | 30.4 µM (active)
37 | C=CCc1cc(OC)c(O)c(C(=O)NCCO)c1 | inactive
38 | Cc1cccc(-c2[nH]ncc2-c2ccc3ncccc3n2)n1 | inactive
39 | COc1c(O)cc2c(c1O)[C@@H]1O[C@H](CO)[C@@H](O)[C@H](O)[C@H]1OC2=O | inactive
40 | O=c1c(O)c(-c2cc(O)c(O)c(O)c2)oc2cc(O)cc(O)c12 | inactive

Source: PubChem BioAssay (NCATS)
